Measurements as given in PubChem BioAssay (Tox21).
“And” between values parts separate entries of the source, which are not always exact repeats. Equal values may be shown once. Inconclusive results are not listed. Some compounds were tested as several samples or in several runs, with calls that do not always agree. The source made the active and inactive calls. Unless noted, calls follow the shape of the dose curve; as a rule, active = well fitted curve in the direction sought with a large enough effect in the repeat runs; inconclusive = weak or mixed curves; inactive = no such curve, though single readings can be large; an effect the other way counts as inactive or inconclusive.

Tests used:
[1] = qHTS assay to identify small molecule antagonists of the estrogen receptor alpha (ER-alpha) signaling pathway using the BG1 cell line in the presence of 0.1 nM 17-beta-estradiol - cell viability counter screen (AID 1259241); also: nearly all actives have a fitted effect of over 40% in size; also: potency is read from the fitted curve at half-maximal effect
Outline: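 Cells were plated and left 24 hr, compounds in DMSO were pinned in, 17beta-estradiol was added to 0.1 nM final, and after 22 hr CellTiter-Fluor reagent was added for 30 min before fluorescence was read.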

[2] = qHTS assay to identify small molecule antagonists of the androgen receptor (AR) signaling pathway using the MDA cell line in the presence of 0.5 nM R1881 - cell viability counter screen (AID 1259242); also: nearly all actives have a fitted effect of over 45% in size; also: potency is read from the fitted curve at half-maximal effect
Outline: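 Fluorescence from CellTiter-Fluor, which reports protease activity of live cells, was read 30 min after reagent addition to MDA-kb2 cells that had been incubated 16 hr with compound and 0.5 nM R1881.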

[3] = biological target: Estrogen receptor (Homo sapiens) (UniProt P03372); assay: qHTS assay to identify small molecule antagonists of the estrogen receptor alpha (ER-alpha) signaling pathway using the BG1 cell line in the presence of 0.1 nM 17-beta-estradiol (AID 1259244); also: nearly all actives have a fitted effect of over 50% in size; also: potency is read from the fitted curve at half-maximal effect
Outline: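 Quantitative high-throughput screen in VM7Luc4E2 cells: compound plus 0.1 nM E2 (final), 22 h, 37C, 5% CO2; ONE-Glo added, 30 min room temperature, luminescence measured.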

[4] = qHTS assay to identify small molecule HDAC inhibitors (AID 1259364); also: nearly all actives have a fitted effect of over 45% in size; also: potency is read from the fitted curve at half-maximal effect
Outline: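 Endogenous HDAC class I/II activity was measured in wild-type HCT-116 cells by HDAC-Glo luminescence after 2 h compound treatment.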

[5] = qHTS assay to identify small molecule HDAC inhibitors - cell viability counter screen (AID 1259365); also: series mostly up to about 92 µM; nearly all actives have a fitted effect of over 50% in size
Outline: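 Counter screen in wild-type HCT-116 cells: compounds dissolved in DMSO are pin-transferred onto overnight-plated cells and left 2hr at 37C. ATP-based CellTiter-Glo luminescence then measures viable cells.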

[6] = qHTS assay to identify small molecule agonists of the sonic hedgehog signaling (Shh) pathway - cell viability counter screen (AID 1259366); also: nearly all actives have a fitted effect of over 50% in size; also: potency is read from the fitted curve at half-maximal effect
Outline: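 Cells are plated at 2,000 per well and left 4hr at 37C, 5% CO2 before compound addition. After 23hr of treatment, CellTiter-Fluor reagent is added for 1hr at 37C and fluorescence is measured.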

[7] = qHTS assay to identify small molecule antagonists of the sonic hedgehog signaling (Shh) pathway - cell viability counter screen (AID 1259367); also: nearly all actives have a fitted effect of over 55% in size; also: potency is read from the fitted curve at half-maximal effect
Outline: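 Cells: 3T3 Gli1-Luc, 2,000/well, 4 hr pre-incubation. Compounds in DMSO, then conditioned medium. Incubation 24 hr, 37C, 5% CO2. CellTiter-Fluor at 23 hr, 1 hr, fluorescence.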

[8] = qHTS assay to identify small molecule agonists of the sonic hedgehog signaling (Shh) pathway (AID 1259368; calls by dose curve;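 also: NIH/3T3-derived 3T3Gli1-Luc cells carrying a stable Gli1-driven firefly luciferase reporter; series mostly up to about 92 µM; nearly all actives have a fitted effect of over 15% in size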)
Outline: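 Luminescent signal was taken as a measure of Gli1-controlled luciferase expression in stably transfected NIH/3T3-derived cells that had been treated for 24 hr with compounds delivered in DMSO.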

[9] = qHTS assay to identify small molecule antagonists of the sonic hedgehog signaling (Shh) pathway (AID 1259369; calls by dose curve; also: nearly all actives have a fitted effect of over 45% in size; also: potency is read from the fitted curve at half-maximal effect)
Outline: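 Screening used 3T3Gli1-Luc cells at 2,000 per well, compounds delivered in DMSO, and conditioned medium as agonist stimulus; plates incubated 24hr at 37 C and 5% CO2 before a 30min luciferase step.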

[10] = qHTS assay to identify small molecule agonists of the androgen receptor (AR) signaling pathway in the presence of an antagonist - cell viability counter screen (AID 1259379); also: nearly all actives have a fitted effect of over 25% in size; also: potency is read from the fitted curve at half-maximal effect
Outline: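 In MDA-kb2 cells (human breast carcinoma, MMTV-luciferase), compounds at 15 concentrations plus 3.0uM nilutamide; 16 hr, 37C, 0% CO2; CellTiter-Fluor fluorescence read for viability.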

[11] = qHTS assay to identify small molecule antagonists of the estrogen receptor beta (ER-beta) signaling pathway - cell viability counter screen (AID 1259382); also: nearly all actives have a fitted effect of over 55% in size; also: potency is read from the fitted curve at half-maximal effect
Outline: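 Tox21 10K library tested in qHTS format on ER-beta-bla HEK293T cells stimulated with 1nM E2; 16 hr treatment at 37C. Same-well CellTiter-Glo luminescence served as the cell viability measure.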

[12] = biological target: Estrogen receptor (Homo sapiens) (UniProt P03372); assay: qHTS assay to identify small molecule agonists of the estrogen receptor alpha (ER-alpha) signaling pathway in the presence of an antagonist (AID 1259383; calls by dose curve; also: top concentration of the series differs between compounds; nearly all actives have a fitted effect of over 15% in size)
Outline: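 In VM7Luc4E2 cells, 4,000 per well, compounds at 15 concentrations were co-incubated 22hr at 37C with 10.0nM final ICI-182,780. Luminescence from the stably transfected 4×ERE-luciferase reporter was recorded 30min after ONE-Glo addition.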

[13] = qHTS assay to identify small molecule agonists or antagonists of the thyroid stimulating hormone receptor (TSHR) signaling pathway - wild type cell line counter screen (AID 1259384; calls by dose curve)
Outline: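 Counter screen in untransfected Hek293: compounds (15-point titration, triplicate) plus phosphodiesterase inhibitor Ro20-1724 added after 18 h plating; 30 min RT. Intracellular cAMP via competitive d2/cryptate immunoassay, 1 h incubation.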

[14] = biological target: Estrogen receptor beta (Homo sapiens) (UniProt Q92731); assay: qHTS assay to identify small molecule agonists of the estrogen receptor beta (ER-beta) signaling pathway (AID 1259377; active = well fitted activation curve with a large enough effect in the signal ratio in the repeat runs, not every such curve was filed as active; the % refers to the signal ratio; also: potency is read from the fitted curve at half-maximal effect)
Outline: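 Agonist mode cell assay in GripTite HEK293T cells expressing an ER-beta fusion that drives beta-lactamase from an Upstream Activator Sequence; 16 hr compound exposure at 37C, then 2 h LiveBLAzer B/G FRET substrate at room temperature, fluorescence read-out.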

[15] = qHTS assay to identify small molecule agonists of the estrogen receptor beta (ER-beta) signaling pathway - cell viability counter screen (AID 1259380); also: nearly all actives have a fitted effect of over 30% in size; also: potency is read from the fitted curve at half-maximal effect
Outline: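 Viability of ER-beta-UAS-bla HEK293T cells was determined by CellTiter-Glo luminescence following 16 hr treatment with test compounds at 37C.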

[16] = biological target: Thyrotropin receptor (Homo sapiens) (UniProt P16473); assay: qHTS assay to identify small molecule antagonists of the thyroid stimulating hormone receptor (TSHR) signaling pathway (AID 1259385; calls by dose curve; also: nearly all actives have a fitted effect of over 20% in size)
Outline: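 Antagonist mode: compound-treated TSHR-expressing HEK293 cells were stimulated with 1.5 ng/mL TSH (final) in presence of Ro20-1724 for 30 min at RT. HTRF cAMP detection after 1 h; each compound tested at 15 concentrations, triplicate.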

[17] = biological target: Androgen receptor (Homo sapiens) (UniProt P10275); assay: qHTS assay to identify small molecule antagonists of the androgen receptor (AR) signaling pathway using the MDA cell line in the presence of 0.5 nM R1881 (AID 1259243); also: nearly all actives have a fitted effect of over 50% in size
Outline: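 Inhibition of R1881 (0.5 nM final) induced reporter signal was measured in human MDA-kb2 cells; note the MMTV promoter also responds to GR. Exposure lasted 16 hr at 37C.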

[18] = qHTS assay to identify small molecule phospholipidosis (PLD) inducers (AID 1259344; active = well fitted curve in the direction sought with a large enough effect; an effect the other way counts as inactive or inconclusive)
Outline: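 Phospholipidosis is scored by imaging LipidTOX-stained pits in HepG2 cells exposed to compound for 24 h at 37 C; pit counts and integrated intensities per well and per cell serve as outputs.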

[19] = biological target: Estrogen receptor beta (Homo sapiens) (UniProt Q92731); assay: qHTS assay to identify small molecule antagonists of the estrogen receptor beta (ER-beta) signaling pathway (AID 1259378; active = well fitted inhibition curve with a large enough effect in the signal ratio in the repeat runs, not every such curve was filed as active; the % refers to the signal ratio)
Outline: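 Antagonist mode: compounds added to beta-lactamase reporter HEK293T ER-beta-UAS cells stimulated with E2 (1nM final), 16 hr at 37C. LiveBLAzer B/G FRET substrate, 2 hours room temperature, fluorescence read-out.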

[20] = biological target: Androgen receptor (Homo sapiens) (UniProt P10275); assay: qHTS assay to identify small molecule agonists of the androgen receptor (AR) signaling pathway in the presence of an antagonist (AID 1259381; calls by dose curve; also: nearly all actives have a fitted effect of over 15% in size)
Outline: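 Here, 15-concentration compound series were pin-transferred onto MDA-kb2 MMTV-luciferase cells already dosed with nilutamide (3.0uM final). After 16hr at 37C, ONE-Glo was added and luminescence read 30min later at room temperature.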

Measured: Potency

Sequence of Thyrotropin receptor (Homo sapiens) (P16473 whole entry, looked up): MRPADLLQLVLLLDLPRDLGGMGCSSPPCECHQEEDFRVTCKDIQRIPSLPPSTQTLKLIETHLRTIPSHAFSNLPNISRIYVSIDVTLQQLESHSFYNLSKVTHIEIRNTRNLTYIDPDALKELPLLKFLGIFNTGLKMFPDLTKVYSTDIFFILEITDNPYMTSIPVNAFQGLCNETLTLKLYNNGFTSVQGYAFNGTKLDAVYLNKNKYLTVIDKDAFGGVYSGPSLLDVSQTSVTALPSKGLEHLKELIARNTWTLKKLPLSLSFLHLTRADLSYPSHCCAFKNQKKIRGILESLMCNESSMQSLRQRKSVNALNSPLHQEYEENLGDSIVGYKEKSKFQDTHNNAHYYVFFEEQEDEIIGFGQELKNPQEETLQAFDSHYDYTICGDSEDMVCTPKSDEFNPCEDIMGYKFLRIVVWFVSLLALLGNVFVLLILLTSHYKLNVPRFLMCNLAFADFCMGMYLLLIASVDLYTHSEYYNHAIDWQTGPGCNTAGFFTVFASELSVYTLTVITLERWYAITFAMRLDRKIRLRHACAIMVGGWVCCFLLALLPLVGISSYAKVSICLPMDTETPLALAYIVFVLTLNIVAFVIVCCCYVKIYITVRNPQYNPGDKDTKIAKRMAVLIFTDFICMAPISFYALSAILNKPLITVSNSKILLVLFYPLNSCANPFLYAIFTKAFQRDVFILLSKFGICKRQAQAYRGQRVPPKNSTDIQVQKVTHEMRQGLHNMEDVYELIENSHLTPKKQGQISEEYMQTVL
Sequence of Estrogen receptor beta (Homo sapiens) (Q92731 whole entry, looked up, the tested form may be a part): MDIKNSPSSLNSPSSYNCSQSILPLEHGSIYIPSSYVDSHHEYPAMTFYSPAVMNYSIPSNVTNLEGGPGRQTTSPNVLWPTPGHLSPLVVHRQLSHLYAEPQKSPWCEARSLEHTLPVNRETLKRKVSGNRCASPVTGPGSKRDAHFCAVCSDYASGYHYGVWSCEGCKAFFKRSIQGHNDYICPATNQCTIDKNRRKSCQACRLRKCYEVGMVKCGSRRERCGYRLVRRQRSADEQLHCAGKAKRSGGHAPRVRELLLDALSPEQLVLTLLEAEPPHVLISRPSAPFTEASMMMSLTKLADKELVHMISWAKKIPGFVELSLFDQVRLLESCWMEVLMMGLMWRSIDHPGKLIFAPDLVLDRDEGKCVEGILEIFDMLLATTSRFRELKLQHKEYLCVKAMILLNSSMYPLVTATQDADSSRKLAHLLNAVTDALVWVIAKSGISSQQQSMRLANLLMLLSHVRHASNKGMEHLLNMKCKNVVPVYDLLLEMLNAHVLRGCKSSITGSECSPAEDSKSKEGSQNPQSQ
Sequence of Estrogen receptor (Homo sapiens) (P03372 whole entry, looked up): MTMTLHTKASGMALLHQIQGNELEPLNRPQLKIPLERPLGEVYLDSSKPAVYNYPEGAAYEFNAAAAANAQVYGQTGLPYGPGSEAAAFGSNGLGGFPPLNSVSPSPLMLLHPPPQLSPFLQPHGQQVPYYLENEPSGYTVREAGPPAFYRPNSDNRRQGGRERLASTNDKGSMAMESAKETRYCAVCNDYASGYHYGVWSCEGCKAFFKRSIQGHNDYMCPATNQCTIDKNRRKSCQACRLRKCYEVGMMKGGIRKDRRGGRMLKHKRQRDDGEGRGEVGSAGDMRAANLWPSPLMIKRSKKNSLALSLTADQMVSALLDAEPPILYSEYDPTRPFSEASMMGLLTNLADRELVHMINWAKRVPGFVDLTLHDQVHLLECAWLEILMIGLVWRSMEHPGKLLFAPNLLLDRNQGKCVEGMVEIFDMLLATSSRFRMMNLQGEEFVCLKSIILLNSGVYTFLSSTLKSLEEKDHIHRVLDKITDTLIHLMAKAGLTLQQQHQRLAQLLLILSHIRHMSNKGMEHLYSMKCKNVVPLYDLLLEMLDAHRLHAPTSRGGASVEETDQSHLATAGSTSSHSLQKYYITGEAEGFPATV
Sequence of Androgen receptor (Homo sapiens) (P10275 whole entry, looked up): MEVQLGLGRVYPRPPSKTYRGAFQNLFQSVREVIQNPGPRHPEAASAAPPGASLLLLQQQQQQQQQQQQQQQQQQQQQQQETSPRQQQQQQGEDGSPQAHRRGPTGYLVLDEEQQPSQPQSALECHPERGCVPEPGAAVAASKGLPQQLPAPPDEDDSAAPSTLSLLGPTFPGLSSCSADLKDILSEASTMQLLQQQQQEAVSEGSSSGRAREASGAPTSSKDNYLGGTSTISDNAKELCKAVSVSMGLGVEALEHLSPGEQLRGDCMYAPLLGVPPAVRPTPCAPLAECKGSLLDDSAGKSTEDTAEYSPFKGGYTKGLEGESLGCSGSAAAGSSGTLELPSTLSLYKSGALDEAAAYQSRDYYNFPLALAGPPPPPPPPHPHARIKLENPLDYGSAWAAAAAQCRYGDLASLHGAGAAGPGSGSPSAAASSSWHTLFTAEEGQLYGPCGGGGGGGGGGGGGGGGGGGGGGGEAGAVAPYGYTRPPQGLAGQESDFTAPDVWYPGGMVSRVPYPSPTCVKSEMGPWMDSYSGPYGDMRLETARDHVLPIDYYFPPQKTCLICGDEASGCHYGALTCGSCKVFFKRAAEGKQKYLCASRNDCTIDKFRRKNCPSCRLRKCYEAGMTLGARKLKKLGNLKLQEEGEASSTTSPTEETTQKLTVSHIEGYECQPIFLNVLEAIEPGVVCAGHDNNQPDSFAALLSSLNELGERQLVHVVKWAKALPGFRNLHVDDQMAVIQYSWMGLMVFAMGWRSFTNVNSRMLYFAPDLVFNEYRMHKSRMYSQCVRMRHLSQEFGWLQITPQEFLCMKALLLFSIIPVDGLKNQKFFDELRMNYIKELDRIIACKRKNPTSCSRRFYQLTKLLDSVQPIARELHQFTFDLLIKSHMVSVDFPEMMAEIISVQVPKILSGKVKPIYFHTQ

CCC(C)(C)O
not listed: [14] | [15] | [16] | [17] | [18] | [19] | [20]
inactive: all other assays above

C=CC(=O)NC(C)(C)CC(C)=O
not listed: [6] | [13] | [16] | [17] | [18] | [19] | [20]
inactive: all other assays above

O=C([O-])c1ccccn1.O=C([O-])c1ccccn1.O=C([O-])c1ccccn1.[Cr+3]
not listed: [13] | [16] | [17] | [18] | [19] | [20]
inactive: all other assays above

N#CC(C#N)=C(C#N)C#N
inactive: [1] | [2] | [3] | [5] | [8] | [14] | [15] | [11] | [12] | [13]

CCSCc1ccccc1OC(=O)NC
not listed: [6] | [17] | [18] | [19] | [20]
inactive: all other assays above

Nc1ccc2c(c1)Cc1ccccc1-2
not listed: [9] | [13] | [14] | [16] | [17] | [18] | [19] | [20]
inactive: all other assays above

CCC(C)(C)c1ccc(O)c(C(C)(C)CC)c1
inactive: [1] | [3] | [4] | [7] | [8] | [9] | [12] | [13] | [16]
active: [2] 67.8 µM | [15] 21.4 µM and 24.3 µM | [11] 53.9 µM and 30.6 µM

CON(C)C(=O)Nc1ccc(Cl)cc1
active: [4] 27.3 µM
not listed: [9] | [13] | [17] | [18] | [19] | [20]
inactive: all other assays above

CN(C)c1ccc(N=O)cc1
inactive: [4] | [5] | [8] | [14] | [12]
43.4 µM (active) and inactive: [3]
active: [1] 61.3 µM | [2] 48.7 µM and 48.6 µM | [6] 21.8 µM and 21.7 µM | [7] 24.4 µM and 27.3 µM | [9] 15.4 µM | [10] 43.4 µM and 43.3 µM | [15] 3.87 µM and 15.4 µM

CCOc1cccc(C2(N3CCN(c4ccccc4)CC3)CCC(C)CC2)c1 (stereo not given)
not listed: [14] | [17] | [18] | [19] | [20]
inactive: all other assays above

O=[N+]([O-])c1cc(Cl)c(Cl)cc1Cl
not listed: [10] | [13] | [16] | [17] | [18] | [19] | [20]
inactive: all other assays above

CCOP(=S)(OCC)SCSc1cc(Cl)ccc1Cl
not listed: [14] | [17] | [18] | [19] | [20]
inactive: all other assays above

OCC1CO1 (stereo not given)
not listed: [13] | [14] | [16] | [17] | [18] | [19] | [20]
inactive: all other assays above

COC(=O)Cc1ccccc1
inactive: [1] | [2] | [3] | [4] | [5] | [6] | [7] | [8] | [10] | [11] | [12]

O=C(O)c1cc(I)cc(I)c1I
not listed: [14] | [17] | [18] | [19] | [20]
inactive: all other assays above

COc1ccc2c(c1OC)C(=O)O[C@H]2[C@@H]1c2cc3c(cc2CCN1C)OCO3
active: [6] 5.96 µM | [7] 5.96 µM
not listed: [2] | [3] | [9] | [12] | [13]
inactive: all other assays above

C=CCSSCC=C
not listed: [3] | [12] | [13] | [14] | [17] | [18] | [19] | [20]
inactive: all other assays above

Clc1ccc(Cl)c(Cl)c1
59.5 µM (active) and inactive: [14]
not listed: [3] | [9] | [12] | [17] | [18] | [20]
inactive: all other assays above

Cc1ccccc1
not listed: [3] | [12] | [17] | [18] | [20]
inactive: all other assays above

CCCCOC(=O)CCC(=O)OCCCC
inactive: [1] | [2] | [4] | [5] | [6] | [7] | [8] | [14] | [10] | [11] | [16]
